Assay results as given in the supplement of paper PMC9694430.

Tests used:
Experiment in all cases: thermal shift delta Tm vs DMSO control; higher = stronger stabilization (binding)
Conditions in all cases: 12.5 µM; protein concentration 2 µM
[1] = tested on: LOC_OS02G45750-cb003
Method in brief: (§1)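 Compounds dissolved in DMSO were added to purified rice kinase domain constructs, which had been expressed in E. coli, for differential scanning fluorimetry. Each well held 19.5 μl of 2 μM kinase in 100 mM potassium phosphate pH 7.5, 150 mM NaCl, 10% glycerol and 5 × SYPRO Orange. Fluorescence was followed from 25°C to 95°C at a rate of 0.05°C/s. Shifts in Boltzmann-fitted melting temperature are triplicate means relative to DMSO-only protein.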

[2] = tested on: LOC_OS02G54510-cb004
Method in brief: as §1

[3] = tested on: LOC_OS03G04050-cb001
Method in brief: as §1

[4] = tested on: LOC_OS03G12390-cb001
Method in brief: as §1

[5] = tested on: LOC_OS03G27990-cb004
Method in brief: as §1

[6] = tested on: LOC_OS03G50450-cb001
Method in brief: as §1

[7] = tested on: LOC_OS03G50810-cb003
Method in brief: as §1

[8] = tested on: LOC_OS04G35114-cb001
Method in brief: as §1

[9] = tested on: T1, LOC_OS04G38480-cb003
T1 sequence (whole entry): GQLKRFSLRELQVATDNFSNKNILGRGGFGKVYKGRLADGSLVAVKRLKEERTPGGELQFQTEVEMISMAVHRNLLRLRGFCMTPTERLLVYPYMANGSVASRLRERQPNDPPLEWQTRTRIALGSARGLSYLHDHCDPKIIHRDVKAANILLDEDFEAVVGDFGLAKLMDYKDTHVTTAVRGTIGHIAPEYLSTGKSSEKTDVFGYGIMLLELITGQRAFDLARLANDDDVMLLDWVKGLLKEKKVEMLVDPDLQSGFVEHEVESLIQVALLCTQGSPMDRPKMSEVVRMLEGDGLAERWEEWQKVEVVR
Method in brief: as §1

[10] = tested on: T2, LOC_OS04G41100-cb001
T2 sequence (whole entry): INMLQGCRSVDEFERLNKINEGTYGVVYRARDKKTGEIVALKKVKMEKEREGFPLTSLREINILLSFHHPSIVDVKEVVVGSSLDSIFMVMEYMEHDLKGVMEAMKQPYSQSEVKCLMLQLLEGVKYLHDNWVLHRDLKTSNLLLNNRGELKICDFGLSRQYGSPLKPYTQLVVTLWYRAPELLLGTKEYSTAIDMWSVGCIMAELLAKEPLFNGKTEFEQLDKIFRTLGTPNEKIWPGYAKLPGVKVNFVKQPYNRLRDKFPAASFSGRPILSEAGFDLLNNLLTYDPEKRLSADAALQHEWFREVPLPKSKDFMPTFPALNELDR
Method in brief: as §1

[11] = tested on: LOC_OS04G57630-cb004
Method in brief: as §1

[12] = tested on: LOC_OS05G07850-cb002
Method in brief: as §1

[13] = tested on: LOC_OS05G16824-cb004
Method in brief: as §1

[14] = tested on: LOC_OS05G28520-cb001
Method in brief: as §1

[15] = tested on: LOC_OS05G30820-cb001
Method in brief: as §1

[16] = tested on: LOC_OS05G43570-cb004
Method in brief: as §1

[17] = tested on: LOC_OS06G16330-cb003
LOC_OS06G16330-cb003, sequence (as listed by the source): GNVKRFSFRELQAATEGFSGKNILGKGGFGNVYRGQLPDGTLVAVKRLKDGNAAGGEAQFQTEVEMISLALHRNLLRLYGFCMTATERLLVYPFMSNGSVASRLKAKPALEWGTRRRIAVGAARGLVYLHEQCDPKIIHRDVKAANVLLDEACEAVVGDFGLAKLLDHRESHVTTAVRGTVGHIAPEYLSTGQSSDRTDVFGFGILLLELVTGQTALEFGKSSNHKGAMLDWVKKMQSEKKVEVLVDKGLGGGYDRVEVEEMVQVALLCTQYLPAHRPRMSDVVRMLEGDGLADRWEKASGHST
Method in brief: as §1

[18] = tested on: T3, LOC_OS06G22820-cb001
T3 sequence (whole entry): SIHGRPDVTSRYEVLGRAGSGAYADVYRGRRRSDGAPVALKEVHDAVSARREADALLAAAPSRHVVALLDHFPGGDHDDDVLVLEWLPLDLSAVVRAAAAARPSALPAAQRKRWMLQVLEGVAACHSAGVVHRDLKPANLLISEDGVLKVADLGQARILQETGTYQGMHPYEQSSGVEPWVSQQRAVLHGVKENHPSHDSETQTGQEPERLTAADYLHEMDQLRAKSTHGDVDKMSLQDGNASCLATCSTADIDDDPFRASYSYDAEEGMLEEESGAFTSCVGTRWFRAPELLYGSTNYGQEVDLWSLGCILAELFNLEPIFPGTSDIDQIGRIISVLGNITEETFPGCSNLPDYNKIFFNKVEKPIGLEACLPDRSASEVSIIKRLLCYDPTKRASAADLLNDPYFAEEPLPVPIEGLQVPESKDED
Method in brief: as §1

[19] = tested on: LOC_OS07G06570-cb004
Method in brief: as §1

[20] = tested on: LOC_OS07G07230-cb001
Method in brief: as §1

| SMILES | thermal shift delta Tm [1] | thermal shift delta Tm [2] | thermal shift delta Tm [3] | thermal shift delta Tm [4] | thermal shift delta Tm [5] | thermal shift delta Tm [6] | thermal shift delta Tm [7] | thermal shift delta Tm [8] | thermal shift delta Tm [9] | thermal shift delta Tm [10] | thermal shift delta Tm [11] | thermal shift delta Tm [12] | thermal shift delta Tm [13] | thermal shift delta Tm [14] | thermal shift delta Tm [15] | thermal shift delta Tm [16] | thermal shift delta Tm [17] | thermal shift delta Tm [18] | thermal shift delta Tm [19] | thermal shift delta Tm [20] |
| --- | --- | --- | --- | --- | --- | --- | --- | --- | --- | --- | --- | --- | --- | --- | --- | --- | --- | --- | --- | --- |
| CN(c1ccccc1CNc1nc(Nc2ccc3c(c2)CC(=O)N3)ncc1C(F)(F)F)S(C)(=O)=O | 11.6 °C | 1.85 °C | 0.4 °C | 6.91 °C | 2.93 °C | 3.16 °C | 5.31 °C | 5.87 °C | 3.54 °C | 2.86 °C | 3.74 °C | 11.3 °C | 11.6 °C | 2.32 °C | 4 °C | 0.97 °C | 7.19 °C | -0.04 °C | 1.23 °C | 0.27 °C |
| COc1ccccc1-c1cc(Nc2cccc(CS(N)(=O)=O)c2)ncn1 | 3.96 °C | 0.61 °C | 0.43 °C | 0.77 °C | 0.57 °C | 0.51 °C | 0.56 °C | 1.63 °C | 2.33 °C | 0.8 °C | 0.35 °C | 5.65 °C | 3.26 °C | 0.95 °C | 0.39 °C | 0.37 °C | 4.76 °C | 0.66 °C | 0.36 °C | -0.22 °C |
| C[C@@H](N)[C@H]1CC[C@H](C(=O)Nc2ccncc2)CC1 | 0.42 °C | -0.03 °C | 0.29 °C | 0.52 °C | 0.09 °C | 0.25 °C | 0.21 °C | 0.03 °C | 1.42 °C | 0.81 °C | 0.06 °C | 0.75 °C | 1.53 °C | 0.81 °C | 0.41 °C | 0.43 °C | 0.4 °C | 0.94 °C | 0.98 °C | 0.08 °C |
| Cn1c2ccccc2c2c3c(c4c5ccccc5n(CCC#N)c4c21)CNC3=O | 5.83 °C | 0.92 °C | 0.61 °C | 2.98 °C | 1.85 °C | 1.84 °C | 6.02 °C | 11.6 °C | 2.74 °C | 0.46 °C | 0.32 °C | 14.2 °C | 7.06 °C | 1.51 °C | 1.15 °C | 1.86 °C | 7.19 °C | 1.21 °C | -0.17 °C | 1.18 °C |
| CNC(=O)c1cc(COc2nnc(Nc3ccc(Cl)cc3)c3ccoc23)ccn1 [Telatinib] | 0.27 °C | 0.15 °C | 0.24 °C | -0.25 °C | 0.21 °C | 0.19 °C | 0.38 °C | 0.7 °C | 1.95 °C | 1.53 °C | 0.3 °C | 0.35 °C | -3.58 °C | 0.37 °C | 0.56 °C | 0.21 °C | -0.23 °C | 0.39 °C | 0.17 °C | 0.1 °C |
| CS(=O)(=O)c1cccc(CNc2nc(Nc3ccc4c(c3)CCC(=O)N4)ncc2C(F)(F)F)c1 | 10.4 °C | 1.28 °C | 0.17 °C | 5.43 °C | 1.28 °C | 3.56 °C | 4.21 °C | 3.71 °C | 2.37 °C | 2.51 °C | 1.7 °C | 8.91 °C | 11.1 °C | 1.18 °C | 2.8 °C | 0.96 °C | 6.92 °C | 0.35 °C | 0.43 °C | -0.39 °C |
| COc1cc2ncnc(Nc3ccc(F)c(Cl)c3)c2cc1NC(=O)/C=C/CN1CCCCC1 | 1.69 °C | 0.71 °C | 1.08 °C | 0.21 °C | 1.04 °C | 1.79 °C | 0.95 °C | 1.15 °C | 1.53 °C | 0.71 °C | 0.99 °C | 0.3 °C | -1.53 °C | 1.09 °C | 0.67 °C | 1.72 °C | 0.01 °C | 1.31 °C | 1.37 °C | 0.21 °C |
| COc1cc(Nc2ncc(F)c(Nc3ccc4c(n3)NC(=O)C(C)(C)O4)n2)cc(OC)c1OC | 6.19 °C | 4.62 °C | 0.45 °C | 9.67 °C | 2.62 °C | 10.5 °C | 5.15 °C | 2.97 °C | 4.12 °C | 0.74 °C | 1.55 °C | 13.2 °C | 12.2 °C | 0.56 °C | 1.19 °C | 0.37 °C | 12.2 °C | 0.02 °C | 0.43 °C | 0.41 °C |
| CN1C(=O)[C@@H](NC(=O)c2n[nH]c(Cc3ccccc3)n2)COc2ccccc21 | 0.85 °C | -0.02 °C | 0.45 °C | 0.81 °C | 0.38 °C | 0.66 °C | 0.57 °C | -0.51 °C | 2 °C | 0.34 °C | 0.41 °C | 0.32 °C | 2.34 °C | -0.04 °C | 0.15 °C | 0.36 °C | 0.02 °C | 0.48 °C | 1.77 °C | 0.47 °C |
| Cc1n[nH]c2ncc(C(=O)N3CCC[C@H]3c3ccc(Cl)cc3)cc12 | 0.21 °C | 0.12 °C | 0.41 °C | 0.13 °C | 0.35 °C | 0.17 °C | 0.18 °C | 0.28 °C | 0.98 °C | 0.46 °C | 0.01 °C | 0.81 °C | -6.54 °C | 0.03 °C | 0.26 °C | 0.19 °C | 0.11 °C | 0.56 °C | 1.74 °C | 0.45 °C |
| CS(=O)(=O)N1CCN(Cc2cc3nc(-c4cccc5[nH]ncc45)nc(N4CCOCC4)c3s2)CC1 [Pictilisib (GDC-0941)] | 0.86 °C | 0.25 °C | 0.28 °C | 0.14 °C | 0.17 °C | 0.22 °C | 1.56 °C | 1.73 °C | -0.11 °C | 0.72 °C | -0.38 °C | 5.5 °C | 0.86 °C | 0.48 °C | 0.36 °C | 0.46 °C | 0.57 °C | 0.43 °C | 0.46 °C | 0.23 °C |
| CN1CCN(C2CCN(C(=O)Nc3cc(Oc4ccc(NC(=O)C5(C(=O)Nc6ccc(F)cc6)CC5)c(F)c4)ccn3)CC2)CC1 [Golvatinib (E7050)] | 0.4 °C | -0.38 °C | 0.26 °C | 0.04 °C | 0.36 °C | 0.52 °C | 0.33 °C | 0.27 °C | 1.71 °C | 1.78 °C | 0.73 °C | 5.87 °C | -0.83 °C | 6.78 °C | 0.39 °C | 0.58 °C | 2.41 °C | 0.51 °C | 1.02 °C | 0.08 °C |
| Cn1cc(-c2ccc3nnc(Sc4ccc5ncccc5c4)n3n2)cn1 | 0.93 °C | 0.23 °C | 0.63 °C | -0.22 °C | 0.45 °C | 0.82 °C | 0.32 °C | 0.81 °C | 1.04 °C | 0.48 °C | 0.16 °C | 0.32 °C | -3.78 °C | 0.44 °C | 0.68 °C | 0.24 °C | 0.16 °C | 0.36 °C | 1.36 °C | 0.51 °C |
